Results filed as inconclusive are left out. Values without a mark were called inactive. The call rests on the fitted dose curve; in most records, active means well fitted cell-killing curve with a large enough effect; inconclusive means small, poorly fitted or top-dose-only effect; inactive means no such curve, though single readings can be large or run the other way.
assay: qHTS of pediatric cancer cell lines to identify multiple opportunities for drug repurposing: Primary screen for Rh30 cells (AID 1347107); conditions: Rh30 rhabdomyosarcoma viability, CellTiter-Glo luminescence, 48 h; series mostly up to 46 µM; activity change, negative = cytotoxic: at the top concentration; further: nearly all actives have a fitted effect of over 75% in size
Method in brief: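 Viability after 48 h compound treatment at 37C, 500-1,000 cells/well, read as ATP luminescence with CellTiter-Glo. Primary screens used 11-point (MIPE, 0.78 nM-46 µM) or 8-point (NPC, 0.59 nM-46 µM) final concentrations; follow-up screens used 11-point dilutions.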
On the % scale 0 is the no-effect control and ±100 the full control effect.

Row | SMILES | activity change, negative = cytotoxic
1 | Nc1cccc(S(=O)(=O)N2CCCN(S(=O)(=O)c3ccc4c(c3)OCCO4)CC2)c1 | 3.5%
2 | Cc1ccccc1C(C(=O)NC1CCCC1)N(C(=O)Cn1cnc2ccccc21)c1cccc(F)c1 (stereo unspecified) | 7.2%
3 | CC(C)(C)OC(=O)CN(Cc1ccc(Cl)cc1)Cc1ccc([N+](=O)[O-])s1 | 3.39%
4 | OCCn1cc(-c2cnc3nnn(Cc4ccc5ncccc5c4)c3n2)cn1 | 3.6%
5 | CCCc1nn(C)c2c(=O)[nH]c(-c3cc(S(=O)(=O)N4CCN(C)CC4)ccc3OCC)nc12 | 9.6%
6 | CCC(C)N(C)C(=O)c1cc2ccccc2c(-c2ccccc2Cl)n1 (stereo unspecified) | 2.07%
7 | O=C1CCCC2=C1C(c1[nH]ncc1Cl)N=C(Nc1nc3ccccc3o1)N2 (stereo unspecified) | 14.8%
8 | S=C(NCc1ccc2c(c1)OCO2)N1CCN(c2ncnc3c2oc2ccccc23)CC1 | -13.7% [at 92.7 µM]
9 | CC1(C)CNc2cc(NC(=O)c3cccnc3NCc3ccncc3)ccc21 | -23.5%
10 | CCn1c(-c2nonc2N)nc2c(C#CC(C)(C)O)ncc(OC[C@H]3CCCNC3)c21 | -1.77%
11 | COc1c(Cl)cc2c([nH]c3cnccc32)c1NC(=O)c1cccnc1C | -19.2%

Source: PubChem BioAssay (NCATS)
